# KB-3-1 cytotox – KB-3-1 parental cell cytotoxicity; KB-3-1 viability, CellTiter-Glo ATP luminescence, 72 h; Potency, µM (doses to about 46.1 µM), hits mostly cytotoxic; 400,000 tested, 1.4% active; AID 1347075; also: % is scaled to controls: 0 for no effect and ±100 for the full control effect; nearly all actives have a fitted effect of over 60% in size
#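 Here the drug-naive KB-3-1 line serves as comparator for MDR sub-line selectivity; cells received compound titrations, 72 h at 37 °C, then CellTiter-Glo readout.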
# HT1080NT lethal – kills 2HG-producing HT-1080-NT fibrosarcoma cells; HT-1080-NT fibrosarcoma viability, CellTiter-Glo ATP luminescence, 48 h; Potency, µM (top dose mostly 46.1 µM), for the others: at the top dose activity, negative = less viability, actives largely listed as cytotoxic; 360,000 tested, 1.6% active; AID 686970;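 also: NT is the 2HG producing partner of a matched IDH1 knockdown line; 0% = DMSO-treated cells and -100% = media-only wells without cells; nearly all actives have a fitted effect of over 55% in size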
#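 750 cells/well, RPMI + 5% FBS; 2 h settle, compound pin-transfer, 48 h at 37 degrees C. CellTiter-Glo 10 min RT, luminescence. Normalized to DMSO and media-only wells.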
# KB-V1 cytotox – KB-V1 MDR subline cytotoxicity; KB-V1 MDR cells viability, CellTiter-Glo, 72 h; Potency, µM (series often up to 46.1 µM), usual class: cytotoxic; 400,000 tested, 3.4% active; also: % is scaled to controls: 0 for no effect and ±100 for the full control effect; nearly all actives have a fitted effect of over 60% in size
#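 Cytotoxicity via CellTiter-Glo luminescence after 72 h compound exposure at 37 degrees C. Cells: drug-selected KB-V1 line, DMEM phenol-red free plus 10% FBS. Compounds tested at multiple concentrations; normalized data fitted to concentration-effect curves.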
# HT1080 IDH1KD tx – kills HT-1080 cells with IDH1 knockdown. Potency, µM (top dose mostly 46.1 µM), for the others: at the highest dose activity, negative = toxicity, usual class: cytotoxic. HT-1080 IDH1 knockdown viability, ATP luminescence, 48 h. 360,000 tested, 2% active;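 also: 0% = DMSO wells and -100% = cell-free medium wells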
#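 HT-1080-IDH1KD cells (IDH1 knocked down), 750/well in RPMI with 5% FBS, treated with compound 48 h at 37 degrees C. Viability by CellTiter-Glo luminescence, normalised to DMSO and no-cell wells; concentration-response curves classed.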
# MCF10A rerep – induces DNA re-replication in MCF 10a normal breast cells | 350,000 tested, 2.9% active | MCF 10A DNA re-replication, Hoechst nuclear intensity, 48 h | Potency, µM (highest dose often 46.1 µM), inactives show at the highest dose activity, positive = re-replication, actives largely listed as activators; also: % of control where 0% means no effect; nearly all actives have a fitted effect of over 50% in size
# SW480 rereplic – induces DNA re-replication in SW480 colon adenocarcinoma cells; 340,000 tested, 1.8% active; Potency, µM (doses to about 46.1 µM), inactives show at the top dose re-replication activation, actives largely listed as activators; SW480 DNA re-replication, Hoechst DNA content imaging, 48 h; also: % of control where 0% means no effect; nearly all actives have a fitted effect of over 55% in size
#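 Image-based DNA-content assay: after two days of treatment, nuclei were labelled with the DNA dye Hoechst and imaged, and hits were compounds raising the count of nuclei showing high fluorescence intensity.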
# * marks the source's active call; other numbers are inactive results; i = inactive; ? = inconclusive; nt = not tested or not shown; [ ] = dose if it differs, or a comment. Hits are enriched below; roughly 8% of the tested compounds scored in any of these assays. Calls follow the shape of the dose curve; as a rule, active = well fitted curve in the direction sought with a large enough effect; inconclusive = small, poorly fitted or top-dose-only effect, or another doubt; inactive = no such curve, though single readings can be large; an effect the other way counts as inactive or inconclusive. Potency is read from the fitted curve at half-maximal effect.
SMILES,KB-3-1 cytotox,HT1080NT lethal,KB-V1 cytotox,HT1080 IDH1KD tx,MCF10A rerep,SW480 rereplic
C/C(=N\NC(=O)c1c(C)nc2ccccn12)c1ccc(C(C)(C)C)cc1,i,-25%,?,-27%,18µM*,?
COc1ccc(C2CC(c3ccccc3)=NN2C(=O)COC(=O)c2ccc(S(C)(=O)=O)cc2)cc1 (stereo not given),i,-3%,?,-2%,2%,1%
Nc1nn(-c2ccccc2)c(N)c1N=Nc1ccccc1F,?,8.2µM*,4.6µM*,5.8µM*,8.2µM*,10µM*
S=C(NCCCN(Cc1ccc(Cl)cc1)c1ccc(Br)cn1)NCc1ccc2nc[nH]c2c1,i,nt,i,nt,nt,nt
Cc1ccc(C)c(NC(=O)c2cc([N+](=O)[O-])cc([N+](=O)[O-])c2)c1,i,-1%,i,-7%,2%,0%
N=c1c(C(=O)NCc2ccc3c(c2)OCO3)cc2c(=O)n3ccccc3nc2n1Cc1cccnc1,i,2%,i,2%,15%,15%
COc1ccc2nc(SCC(=O)N3CCCCCC3)c(C#N)cc2c1,i,2%,?,5%,?,3%
O=C(N/N=C/c1ccc(O)c(Br)c1)c1cc2c(ccc3ccccc32)o1,i,-1%,i,26%,?,?
CCN(CC(=O)Nc1cc(C)on1)CC(=O)Nc1ccccc1C(F)(F)F,i,-5%,18µM*,-10%,32%,28%
O=C(NCc1ccccc1)c1cccc(NC(=O)c2ccccc2)c1,23µM*,?,i,?,-32%,17%[9.22 µM]
CCOC(=O)c1c(C)oc2nc(C)nc(NCCc3ccc(OCC)cc3)c12,i,nt,?,nt,nt,nt
COc1ccc(Cn2cc(C(=O)c3ccccc3)c(=O)c3cc(OC)ccc32)cc1,i,-11%,i,-14%,0%,-8%
CC(CCc1ccccc1)NC(=O)COC(=O)c1cc(NS(=O)(=O)c2ccc(Cl)c([N+](=O)[O-])c2)ccc1O (stereo not given),i,?,?,?,6.5µM*,11%
Cc1cc(C)cc(NC(=O)CSc2nc3nc(C)cc(C)n3n2)c1,i,-2%,18µM*,1%,6%,-1%
COc1cc(NC(=O)CN(C)C2CCCCC2)c(C)cc1[N+](=O)[O-],i,3%,4.1µM*,22%,67%,-18%
Cc1cccc(NCc2nc3ccccc3n2Cc2ccccc2)c1,i,-19%,?,?,44%[0.0737 µM],-5%
Cc1ccc(NC(=O)CCNC(=O)c2ccc(Br)cc2)cc1S(=O)(=O)N1CCCCCC1,?,-8%,21µM*,-7%,?,-7%
COc1ccc(-c2nnc(SCC(=O)c3ccc(C)o3)o2)cc1,?,2%,23µM*,-2%,-2%,-8%
COc1cc(NC(=O)COC(=O)C2CC2)c(C)cc1[N+](=O)[O-],i,5%,i,8%,3%,-35%
O=C1c2cccc3cccc(c23)C(=O)N1OS(=O)(=O)c1ccc(Cl)cc1,i,-15%,i,12%,-14%,-38%
O=C(NCc1cccs1)c1nc2c(nnn2Cc2ccc(F)cc2)c(=O)[nH]1,i,-22%,23µM*,?,-5%,-1%
COC(=O)c1ccc(C(=O)OC)c(NC(=S)N2CCCCC2C)c1 (stereo not given),i,15%,15µM*,8%,1%,1%
CCc1ccc2[nH]c(=O)c(CN(Cc3ccco3)Cc3nnnn3Cc3ccco3)cc2c1,?,nt,i,nt,nt,nt
Cc1cccc(CCNC(=O)C2CCN(c3nc4ccccc4nc3C(F)(F)F)CC2)c1,i,nt,i,nt,nt,nt
O=C(COc1ccc(Cl)cc1Cl)N1CCNC1=O,i,0%,i,21%,-1%,2%
SMILES,KB-3-1 cytotox,HT1080NT lethal,KB-V1 cytotox,HT1080 IDH1KD tx,MCF10A rerep,SW480 rereplic
CC(C)CCN1CCC[C@]2(N[C@H](c3ccccc3)[C@@H]3C(=O)N(Cc4ccccc4)C(=O)[C@@H]32)C1=O,i,3%,i,15%,nt,nt
CC(=O)Nc1ccc(SCC(=O)c2ccc(Br)s2)cc1,i,26µM*,i,18µM*,?,4%
O=c1oc2ccc3ccccc3c2cc1-c1nc2c(s1)CCc1ccccc1-2,?,nt,i,nt,nt,nt
COc1cc(OC)c(C2Nc3c(C)cccc3-c3cc(C)nn32)cc1OC (stereo not given),i,nt,i,nt,nt,nt
COc1ccccc1N1CCN(C(=O)/C=C/c2ccc(C)cc2)CC1,i,5%,16µM*,7%,23µM*,3%
Cc1cc(Cl)c(OCCn2ccnc2)c(Br)c1,i,-24%,?,-29%,4.6µM*,-25%
Cc1ccc(C(=O)NC2c3ccccc3-c3ccccc32)cc1,6.5µM*,?,5.2µM*,2.6µM*,0%,13µM*
COc1cccc(Cn2nnc3c(=O)[nH]c(C4CCN(C(=O)c5ccccc5Cl)CC4)nc32)c1,i,nt,i,nt,nt,nt
CC(C)(C)c1ccc(-n2ncc3c2CCCC3NC(=O)CN2CCCC2=O)cc1 (stereo not given),?,?,8.2µM*,1%,8%,-2%
Cc1c(C)c2ccc(O)c(CN3CCN(C)CC3)c2oc1=O,i,27%,i,28%,-7%,2%
CCOc1cc(C(=S)N2CCOCC2)ccc1OC(=O)c1ccccc1,i,-1%,i,3%,-9%,-2%
O=C(CSC(=S)N1CCCC1)c1cc(Br)cc(Br)c1O,i,16µM*,i,-15%,19%,5.2µM*
CN1CCN(c2ccc(Cl)cc2NC(=O)C2COc3ccccc3O2)CC1 (stereo not given),?,15µM*,i,?,18%,?
Cc1csc(NC(=O)CSc2nnc3c4ccccc4nc(C(C)(C)C)n23)n1,?,5µM*,?,6.3µM*,-4%,1%
O=C(Nc1cccc(F)c1F)C1CCN(c2ncccn2)CC1,i,nt,i,nt,nt,nt
CCOc1cc(CNc2ccc3c(c2)OCCO3)cc(Br)c1OCC,5.2µM*,1.8µM*,2.6µM*,2.3µM*,2.6µM*,5.8µM*
CCOC(=O)C1=C(C)NC(=O)NC1C (stereo not given),i,8%,i,?,-2%,0%
